Shown are actives, neighbours in structure and some others; about 11% of the full set was active somewhere.
USP17 inh = inhibitors of human USP17 deubiquitinase. AID 1645855, 2021. 47,000 tested, 6.5% active. purified USP17, Ub-rhodamine cleavage fluorescence, 3 h. Ubiquitin carboxyl-terminal hydrolase 17-like protein 5 (Homo sapiens), A8MUK1. inhibition, % at 50 µM
OTUD3 inh = inhibitors of human OTUD3 deubiquitinase; OTU domain-containing protein 3 (Homo sapiens), Q5T2D3; purified OTUD3, Ub-rhodamine fluorescence, 2 h; inhibition, % at 25 µM; 47,000 tested, 0.7% active
USP28 inh = inhibitors of human USP28 deubiquitinase; purified USP28, Ub-rhodamine cleavage fluorescence, 30 min; AID 1645857, 2021; Ubiquitin carboxyl-terminal hydrolase 28 (Homo sapiens), Q96RU2; inhibition, % at 25 µM; 47,000 tested, 3% active
USP30 inh = inhibitors of human USP30 deubiquitinase. Ubiquitin carboxyl-terminal hydrolase 30 (Homo sapiens), Q70CQ3. purified USP30, Ub-rhodamine cleavage fluorescence. inhibition, % at 25 µM. 47,000 tested, 5.3% active. AID 1645860, 2021
Active calls of the source: *; i = inactive; · = no result given. Cut-off read from the data, not from the text of the source: active = inhibition above about 30%; inactive = the rest.

SMILES	USP17 inh	OTUD3 inh	USP28 inh	USP30 inh
COc1cccc(NC(=O)CCc2nnc3n(CCCOC(C)C)c(=O)c4ccccc4n23)c1	69*	37*	70*	89*
Cn1c(COc2cccc3cccnc23)nnc1SCC(=O)c1ccc(Cl)cc1Cl	15	-14	37*	-1
CN(C)C(=O)c1ccc(Nc2nc(-c3cccnc3)nc3ccccc23)cc1	37*	-13	0	-50
CCOC(=O)C1CCN(Cc2c(-c3ccc(C)cc3)nc3sccn23)CC1	-18	-31	-48	-287
N#Cc1ccccc1Cn1c(=O)n(CCC(=O)N2CC=C(c3ccccc3)CC2)c(=O)c2ccccc21	0	2	14	25
Clc1ccccc1CSc1ncnc2c1oc1ccccc12	41*	9	13	30
CC1=C(c2ccc(C)c(C)c2)S(=O)(=O)NC1=NCC(=O)Nc1ccc(F)cc1F	48*	-1	6	3
Cc1ccc(NC(=O)CSc2nc(C)nc3c2oc2ccccc23)c(C)c1	26	8	8	32*
CC(=O)c1oc2nc3c(c(-c4ccc(Cl)cc4)c2c1N)CCc1ccccc1-3	38*	37*	9	-158
COc1ccccc1Cc1nc(-c2cn(-c3ccccc3)nn2)no1	-5	-2	0	5
O=C(COc1ccc(S(=O)(=O)N2CCOCC2)cc1)N1CCC(Cc2ccccc2)CC1	3	4	57*	21
Cc1ccc(CNC(=O)Cn2c(-c3ccccc3)nc(C)cc2=O)cc1	-3	9	0	4
CCCCCCCCCCCCCCCC(=O)NC(CCC(=O)O)C(=O)NC(CCCN)C(=O)NC1Cc2ccc(cc2)OC(=O)C(C(C)CC)NC(=O)C(Cc2ccc(O)cc2)NC(=O)C(CCC(N)=O)NC(=O)C2CCCN2C(=O)C(C(C)C)NC(=O)C(CCC(=O)O)NC(=O)C(C(C)O)NC1=O (configuration not stated)	15	21	13	-5
Cc1nc(N2CCCC2)ncc1C(=O)Nc1ccc(F)c(F)c1	0	4	11	53*
O=C(NCC(c1ccccc1)N1CCCC1)c1cc(-c2ccc3c(c2)OCCO3)on1 (configuration not stated)	-8	-29	1	-79
Cc1nc(-c2cccc(NC(=O)c3ccc(C#N)cc3)c2)no1	17	5	·	·
N#Cc1c(-c2ccccc2)ccn(Cc2cccc(C(F)(F)F)c2)c1=O	53*	3	17	44*
COc1ccc(CCNC(=O)C2c3ccccc3C(=O)N(C)C2c2cccs2)c(OC)c1 (configuration not stated)	·	-8	-11	-10
COc1ccccc1NC(=O)C1CCCN(c2cnc3nccnc3c2)C1 (configuration not stated)	-139	-89	-110	-383
COc1ccccc1C(=O)N(Cc1ccccc1)C(C)(C)c1ccccc1	26	18	18	36*
O=C1NC(=N/N=C/c2ccccc2)SC1Cc1cc(C(F)(F)F)ccc1Cl (configuration not stated)	36*	29	8	35*
CCN1CCN(c2ccc(NC(=O)COc3cccc(C)c3)cc2)CC1	19	7	12	32*
Cn1c(=O)c2c(C(=O)Nc3ccc(Cl)cc3)cc(=O)n(C)c2n(C)c1=O	-10	-15	-27	-40
COc1ccc2c3c(ccc2c1)C1CCC(=O)N1CC3 (configuration not stated)	12	-13	-4	-47
O=C(Oc1ccccc1Br)c1cc(-c2ccc3c(c2)OCCO3)on1	21	10	27	33*
SMILES	USP17 inh	OTUD3 inh	USP28 inh	USP30 inh
Cc1ccc2nc(CNc3cc(F)ccc3C)cc(=O)n2c1	-12	-7	-5	-56
O=C(COc1ccc(N2CC(C(=O)NCc3ccccc3)CC2=O)cc1)Nc1ccc(F)cc1 (configuration not stated)	60*	12	23	58*
COc1cccc(Cn2nc3n(C(C)C)c(=O)c4ccc(C(=O)NC(C)C)cc4n3c2=O)c1	14	12	10	15
O=C(Nc1ccccc1N1CCOCC1)C1Cc2ccccc2CN1S(=O)(=O)c1ccccc1F (configuration not stated)	20	-13	-6	-35
O=C(Nc1ccccc1Br)c1ccn(COc2ccccc2F)n1	65*	-1	19	34*
Cn1c(=O)n(Cc2ccccc2F)c(=O)c2c1nc1n2CCCN1Cc1ccccc1	7	11	22	40*
COc1ccc(-n2c(=O)c(C#N)cc3c(=O)n4ccccc4nc32)cc1	-168	-120	-154	i
Cc1ccc(NC(=O)N2C[C@@H]3c4nccn4-c4ccccc4[C@@H]3C2)cc1	-15	-9	-18	0
COc1cccc(-c2noc(NCc3ccc(C)cc3)n2)c1OC	3	1	9	14

High-throughput results from PubChem.
